Compound activity: PubChem BioAssay, several laboratories
An excerpt weighted towards active compounds, which were near 4.2% of everything screened.
esBAF inh: blocks esBAF chromatin remodeling in mouse ES cells. reporter increase, % at 12.5 µM. hit rate 2% among 350,000. Bmi1-luciferase knock-in reporter, 24 h; 100% = twice the neutral-well signal. AID 602393; in the data active = activation above about 40%; inconclusive = no clear call, values can overlap the other calls;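 note: 0% = median of the plate's neutral control wells and 100% = double that signal; a rise in the Bmi1 reporter signal indicates esBAF inhibition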
FXN GAA850 act: activators of GAA850 frataxin (FXN) promoter. AID 540364. hit rate 0.56% among 360,000. HEK293 lucGAA850 FXN promoter luciferase reporter, 24 h; percent of 10 µM SAHA response. activation, % at 6 µM;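 active = activation above the average of all compounds screened plus 3 SD, cutoff fixed separately per campaign, cut at about 7.5% in these data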;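 note: 0% = DMSO wells and 100% = 10 µM SAHA wells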
Wnt bcat act: Wnt/beta-catenin pathway activation; Wnt/beta-catenin reporter cell assay, activator, plate reader; hit rate 1.2% among 300,000; activation, % at 9.35 µM; in the data active = activation above about 30%, passing the limit was not always enough; inconclusive = no clear call, values can overlap the other calls;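 note: 0% = neutral control wells and 100% = positive control wells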
MITF act: increases MITF-driven TRPM1 promoter luciferase signal; AID 588334; activation, % at 12.5 µM; SK-MEL-5 TRPM1-promoter luciferase, 24 h; % of positive control, neutral wells = 0; hit rate 0.75% among 300,000;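 active = mean activation of at least 80% with every replicate also reaching 80%; inconclusive = mean reaches 80% but some replicate falls short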;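 note: 0% = neutral control wells and 100% = parthenolide positive control wells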
AHR activator: activates the human aryl hydrocarbon receptor; AID 2796; hit rate 2.5% among 320,000; P35869; AHR-responsive luciferase reporter cells, luminescence; activation, % at 5 µM; in the data active = activation above about 47%;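 note: 0% = vehicle wells and 100% = reference agonist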
Target sequence (P35869 whole entry, looked up): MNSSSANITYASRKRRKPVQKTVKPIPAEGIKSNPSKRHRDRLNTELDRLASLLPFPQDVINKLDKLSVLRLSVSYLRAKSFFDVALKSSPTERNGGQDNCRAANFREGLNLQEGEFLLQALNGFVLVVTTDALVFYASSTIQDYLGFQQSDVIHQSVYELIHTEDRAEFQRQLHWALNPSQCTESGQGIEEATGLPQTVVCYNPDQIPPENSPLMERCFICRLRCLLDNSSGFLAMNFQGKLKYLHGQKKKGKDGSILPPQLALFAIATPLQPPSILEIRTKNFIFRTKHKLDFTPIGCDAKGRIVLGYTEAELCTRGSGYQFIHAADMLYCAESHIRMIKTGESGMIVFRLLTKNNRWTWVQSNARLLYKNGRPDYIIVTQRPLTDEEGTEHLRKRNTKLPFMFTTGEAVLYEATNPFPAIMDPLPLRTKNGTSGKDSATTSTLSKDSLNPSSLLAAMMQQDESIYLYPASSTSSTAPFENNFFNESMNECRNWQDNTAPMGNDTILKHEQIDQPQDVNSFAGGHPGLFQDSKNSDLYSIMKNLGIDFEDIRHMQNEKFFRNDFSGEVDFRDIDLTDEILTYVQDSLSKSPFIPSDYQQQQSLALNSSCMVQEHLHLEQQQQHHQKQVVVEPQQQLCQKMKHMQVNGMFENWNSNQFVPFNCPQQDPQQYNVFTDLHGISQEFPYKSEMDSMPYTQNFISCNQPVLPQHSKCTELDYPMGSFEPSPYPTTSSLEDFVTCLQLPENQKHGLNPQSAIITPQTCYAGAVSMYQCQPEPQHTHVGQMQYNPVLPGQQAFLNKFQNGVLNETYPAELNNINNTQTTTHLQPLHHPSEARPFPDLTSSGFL
* hit, by the source's call; ? = inconclusive; · = not tested or not shown.

SMILES | esBAF inh | FXN GAA850 act | Wnt bcat act | MITF act | AHR activator
CSc1ccccc1NC(=O)COc1ccc(Cl)cc1C | · | 1.6 | 1.3 | 14.9 | 10.5
Cc1ccc(-c2cc(C(=O)Nc3nccs3)c3ccccc3n2)o1 | · | -0.8 | · | 3.5 | 55.3*
CCCc1nn(C)c(C(=O)Nc2cccc(Cl)c2)c1Cl | · | -7.4 | -8.8 | 6.0 | 88.8*
O=C1CN(C(=O)c2ccc(Br)o2)C(c2ccc(F)cc2)c2cc(Cl)ccc2N1 (stereo not given) | 14.8 | -1.2 | -10.8 | -2.6 | 27.1
CC1(c2ccccc2)NC(=O)N(CC#N)C1=O (stereo not given) | · | 0.2 | 35.6* | 14.0 | -1.8
NS(=O)(=O)OCC1CCCCC1 | -2.9 | -0.6 | -0.9 | -4.2 | 3.6
CCOC(=O)N1CCC2(CC1)CC(=O)c1c(ccc3oc(C(=O)O)c(C)c13)O2 | -3.4 | -1.2 | · | 9.3 | 0.6
CO[C@H]1CN(C)C(=O)c2cc(NS(=O)(=O)c3ccccc3)ccc2OC[C@@H](C)N(Cc2cccnc2)C[C@H]1C | -7.4 | · | · | · | ·
CC(C)(C)N(Cc1ccccc1)C(=O)CN1C(=O)c2ccccc2C1=O | 46.2* | 4.3 | 13.4 | 24.0 | ·
CCCC(=O)Nc1ccc2c(c1)C(=O)N(C)C[C@H](OC)[C@@H](C)CN(Cc1ccc(-c3ccccn3)cc1)[C@@H](C)CO2 | 111.8* | · | · | · | ·
CC(C)C#Cc1cnc2c(c1)C(=O)N([C@@H](C)CO)C[C@H](C)[C@H](CN(C)C(=O)c1ccccc1F)O2 | -1.7 | · | · | · | ·
COc1cccc2c1C(=O)c1c(O)c3c(c(O)c1C2=O)C[C@](O)(C(C)=O)C[C@H]3O[C@@H]1C[C@@H](N)[C@@H](O)[C@@H](C)O1 | -81.3 | -11.9 | -22.6 | -88.0 | 64.5*
COc1ccccc1-c1ccc2n(c1=O)C[C@H]1[C@H](CO)[C@@H](C(=O)NCCCN(C)C)N(C(C)=O)[C@@H]21 | -0.7 | · | · | · | ·
c1ccc(-c2noc(-c3ccc4c(c3)OCO4)n2)nc1 | · | -16.2 | · | -91.4 | -7.0
Cc1ccc(N=Nc2c(C)[nH][nH]c2=O)c(C)c1 | 2.4 | 0.3 | 5.3 | -1.7 | 47.7*
Cn1cnc(S(=O)(=O)N2C[C@H](O)COC[C@H]3O[C@@H](CC(=O)NC4CCC4)CC[C@@H]32)c1 | -0.3 | · | · | · | ·
COc1ccc(Cn2cc(CN3CCc4onc(-c5ccc(Br)cc5)c4C3=O)nn2)cc1 | · | · | 32.1* | · | ·
CCc1nnc(SCC(=O)Nc2ccc3c(c2)OCO3)n1CC | 3.2 | 0.4 | 2.4 | 4.8 | 50.3*
O=c1oc(CCO)cc2ccc(-c3ccc4[nH]ccc4c3)cc12 | 50.0* | 0.9 | 43.2* | 116.6* | 18.2
CCCn1c2ccccc2c2nc3ccccc3nc21 | · | 6.2 | 17.0 | 11.4 | 78.5*
O=C(Cc1cccnc1)N[C@H]1CC[C@H](CCn2cc(-c3ccccc3F)nn2)O[C@@H]1CO | 4.1 | · | · | · | ·
CC(=O)c1ccc(Nc2cc(C)nc3ccccc23)cc1 | · | -3.8 | -0.1 | -9.6 | 6.1
O=C(N[C@H]1CC[C@H](CCNC(=O)C2CC2)O[C@@H]1CO)c1ccncc1 | 2.6 | · | · | · | ·
OCCSc1ncnc2c1oc1ccccc12 | · | 2.7 | · | 12.1 | -3.6
Clc1ccc(-n2nnc(-c3cccnc3Cl)n2)cc1Cl | 54.7* | 3.3 | 29.7 | 94.6* | 6.0
SMILES | esBAF inh | FXN GAA850 act | Wnt bcat act | MITF act | AHR activator
COc1cccc(NC(=O)c2oc3ccccc3c2NC(C)=O)c1 | 32.4 | 4.3 | 14.1 | 68.2 | 29.2
Cc1cc(=O)[nH]c(NN=Cc2c(Cl)cccc2Cl)n1 | 9.9 | 1.2 | -3.2 | 4.3 | ·
O=C(NCCCc1ccccc1)c1ccccc1O | 70.0* | 2.3 | 6.8 | 44.4 | 6.3
CCc1ccc2c(c1)/C(=C/C(=O)c1cccs1)C(=O)N2 | 4.7 | -3.8 | · | · | 18.6
O=C(Nc1ccc2c(c1)CCC2)c1cccc(F)c1 | · | 3.0 | 21.2 | 94.8* | 2.9
COCCNc1oc(-c2ccccc2Cl)nc1C#N | 54.6* | 2.6 | -3.9 | 31.1 | 8.6
O=C1NC[C@@H](c2ccccc2)OC(=O)[C@H](Cc2ccc(F)cc2)C/C=C\C[C@H]1CC(=O)N(CCO)Cc1ccccc1 | -0.1 | -1.0 | 0.0 | 2.1 | -0.8
COc1ccc(C(=O)Nc2ccc3ccccc3c2)cc1 | -47.9 | -2.4 | 7.8 | -7.4 | -8.2
COc1ccccc1C(=O)Cc1ccccc1 | 23.5 | 1.5 | -3.5 | 18.2 | ·
c1ccc(CSCc2cn3ccsc3n2)cc1 | 59.4* | 4.5 | · | 84.5* | 0.6
Cc1nc(Cc2ccccc2)sc1CC#N | 2.1 | 3.4 | 51.3* | -2.2 | ·
CC(=O)c1cccc(NC(=S)N2CCC(Cc3ccccc3)CC2)c1 | · | 3.0 | -1.6 | -10.8 | 2.7
O=C(Nc1ccc2ccccc2c1)c1ccc(Cl)cc1Cl | -17.0 | 0.0 | 38.7* | 70.3 | -6.4
O=C(CCc1nnc(-c2ccccc2)o1)NC1CCCCC1 | 47.7* | 3.1 | 8.4 | ? | 4.1
Cc1nc(SCc2nc3ccccc3[nH]2)c2oc3cc([N+](=O)[O-])ccc3c2n1 | 49.0* | -0.2 | -0.5 | -23.0 | 26.1
O=C(Nc1ccc2c(c1)CCCN2C(=O)c1ccccc1)c1ccccc1 | 46.1* | 0.0 | -1.8 | 34.4 | 2.0
CCCc1cc(=O)[nH]c(SCC(=O)c2c[nH]c3ccccc23)n1 | -1.3 | 2.4 | 0.6 | -30.2 | 24.4
O=C1C=C(c2ccc(-c3ccccc3)c(F)c2)C[C@@H](c2ccc3c(c2)OCO3)C1 | 6.9 | 0.7 | 1.9 | 21.7 | 3.3
C[C@@H]1CCCCO[C@H](CN(C)C(=O)Cc2ccccc2)[C@H](C)CN([C@@H](C)CO)C(=O)c2cc(NC(=O)Cc3ccccc3)ccc2O1 | 2.7 | · | · | · | ·
c1ccc(-n2nnc(-c3cccnc3)n2)cc1 | 58.2* | 5.0 | 27.6 | 91.1* | 43.1
N=C1C(c2nc3ccccc3s2)=C(O)CN1Cc1ccco1 | 52.6* | 0.0 | · | 88.4* | 10.2
Cc1cccn2c1nc(=S)n2C(=O)c1ccco1 | · | 2.3 | 71.8* | 60.8 | 14.8
COc1ccc(OCCN2C(=O)c3ccccc3C2=O)cc1 | 16.6 | 4.1 | 4.1 | 21.7 | -4.5
Cc1sc(NC(=O)Nc2ccccc2)c(C(N)=O)c1C | ? | 3.9 | 33.0* | 40.0 | 53.3*
O=C(c1cc2ccccc2o1)N1CCN(Cc2nc3ccccc3s2)CC1 | 44.8* | 1.5 | 1.6 | · | ·
SMILES | esBAF inh | FXN GAA850 act | Wnt bcat act | MITF act | AHR activator
O=C(Nc1ccc(-c2cnco2)cc1)c1ccc(Cl)cc1 | 33.7 | 1.2 | -3.7 | · | -5.8
COc1ccc(N=CC2=C(O)CC(C)(C)CC2=O)cc1 | 49.4* | 1.1 | · | 31.6 | 1.1
CCOc1ccc(NC(=O)c2nnn(CC(=O)Nc3ccccc3OC)c2N)cc1 | 43.8* | 0.5 | · | 16.1 | 41.4
COCCN=c1scc(-c2ccco2)n1/N=C/c1ccc(O)c(O)c1O | 14.0 | 4.6 | 11.7 | 5.7 | -4.9
Cc1ccc2nc(SCC(=O)NC(=O)NCc3ccco3)[nH]c2c1 | · | 0.4 | -3.4 | 3.0 | 61.2*
O=C(Nc1nc(-c2ccc(Br)cc2)cs1)c1cccnc1 | · | -1.4 | -2.0 | 6.7 | 8.8
C[C@H]1CN([C@@H](C)CO)S(=O)(=O)c2ccc(Br)cc2O[C@@H]1CN(C)C | -4.0 | · | · | · | ·
CC(C)C(=O)Nc1ccc(-c2csc(-c3ccccc3)n2)cc1 | 71.1* | 3.5 | · | 138.9* | -3.4
